The panel holds about 79,000 compounds, 15% with a hit somewhere; the sample as a whole holds those more often. A number with no mark means an inactive call. Calls of active or inactive are those of the source. Cut-off read from the data, not from the text of the source: active = growth inhibition above about 70%; inactive = the rest.
assay: NCI Yeast Anticancer Drug Screen. Data for the cln2 rad14 strain (AID 165);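 note: 0% = growth equal to vehicle treated cultures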; conditions: S. cerevisiae cln2 rad14 strain, at 50.0 µM, hits give high values
Procedure, shortened: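 Test compounds were added to cln2 rad14 yeast cultures; inhibition of growth was then determined by comparison with vehicle treatment.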

Structure (SMILES)	growth inhibition
O=C(O)c1ccccc1C(=O)Nc1ccc2ccccc2c1	2.6%
O=[N+]([O-])c1ccc(N/N=C2\CCC3CC23)c([N+](=O)[O-])c1 (stereo not given)	-1.35%
CCOC(=O)c1c(C)[nH]c(-c2csc(N)n2)c1C	-55.7%
Cc1cccc(C)c1C	-3.05%
Cc1cc(N)c(N=Cc2ccccc2[N+](=O)[O-])cc1C	-58.8%
CN(C)Cc1cccc(C(F)(F)F)c1C(O)c1ccccc1 (stereo not given)	3.9%
Nc1ccc2cc(S(=O)(=O)O)cc(S(=O)(=O)O)c2c1	-18.9%
Nc1nc2c(nnn2-c2ccc(Cl)cc2)c(=O)[nH]1	-25.1%
C(=C\C1OCCO1)/c1ccccc1	-2.4%
COc1cccc2c1CCC1=CC(=O)CCC12C (stereo not given)	28.8%
O=C(NC(=O)c1c(F)cccc1F)Nc1ccc(Cl)nc1	2.3%
CC1=C/C(=N/Nc2ccc([N+](=O)[O-])cc2[N+](=O)[O-])CC(C)(C)C1	-41%
COC1(OC)CC2C(=O)N(Cc3ccccc3)C1C(S(=O)(=O)c1ccccc1)C2C(C)S(=O)(=O)c1ccccc1 (stereo not given)	-35%
CC(=O)N/C(=C\c1ccccc1)C(N)=O	0.6%
CCCn1cnc2c(SCC(=O)O)nc(N)nc21	-26.1%
c1ccc(-c2ccc3c4ccccc4ccn23)cc1	17.7%
O=S(=O)(Nc1ncccn1)c1ccc(N=NSC2=NC=NC3=NC=NC32)cc1 (stereo not given)	4%
CC[CH2][Sn]([CH2]CC)([O]C(=O)c1cccnc1SC)[O][Sn]([CH2]CC)([CH2]CC)[O]C(=O)c1cccnc1SC	88.9% (active)
CC(=O)c1cccc(NC(=O)Nc2cccc(O)c2)c1	7%
C#CCN(Cc1ccc2nc(-c3ccccc3)c(Cl)nc2c1)c1ccc(Cl)c(Cl)c1	-37.5%

Structure (SMILES)	growth inhibition
O=C(NCC1(O)CCCCC1)c1ccccc1	-8.35%
NC(CCC(N)C(=O)O)C(=O)O (stereo not given)	-13.5%
COc1cc(CSCC(=O)O)ccc1O	-19.4%
O=c1[nH]c2nc3ccccc3c(=O)n2/c1=C/c1ccc(Cl)cc1	29.6%
C=CC1=C(C)C2=NC1=CC1=NC(=CC3=C(C)C4=C(O)C(C(=O)OC)C(=C5NC(=C2)C(C)C5CCC(=O)OC/C=C(\C)CCCC(C)CCCC(C)CCCC(C)C)C4=N3)C(CC)=C1C (stereo not given)	3.4%
NC(N)=NC(=O)c1ccccc1	-23.1%
CC(=O)Nc1ccc(C(=O)NN2C(=O)C(Cl)C2c2ccc(Cl)cc2)cc1 (stereo not given)	-27.3%
COc1cc([N+](=O)[O-])cc(C=O)c1O	-67.5%
O=C(O)C1CCCCC1C(=O)Nc1nc2ccccc2[nH]1 (stereo not given)	-16.7%
CSc1nc2nc[nH]c(=O)c2[nH]1	-14.1%
CCSC(OC(C)=O)C(Nc1ccc([N+](=O)[O-])cc1[N+](=O)[O-])C(OC(C)=O)C(OC(C)=O)C(COC(C)=O)OC(C)=O (stereo not given)	17.2%
CC(C)N(CCN1CCCCC1)c1ccccn1	-75.5%
CN(C)c1ccc(N=Nc2ccc(S(=O)(=O)O)cc2)cc1.CN(C)c1ccc(N=Nc2ccc(S(=O)(=O)O)cc2)cc1.[NH-]C1CCCCC1[NH-].[Pt+2]	-9.15%
COC(=O)C1CSC(C)(C)N1 (stereo not given)	-0.95%
O=C(Oc1c(Br)cc(Br)cc1C(=O)Oc1ccccc1)C(=O)Oc1c(Br)cc(Br)cc1C(=O)Oc1ccccc1	28.8%
ClCC1COC(CCc2ccccc2)O1 (stereo not given)	64.2%
COc1ccc(C(C)c2cc(OC)c(OC)cc2OC)cc1 (stereo not given)	-29.2%
COc1cc(CCCCC(=O)O)cc(Br)c1OC	-33.7%
CC1CN1C(=O)Nc1cccc2c(NC(=O)N3CC3C)cccc12 (stereo not given)	-15.8%
Nc1ccc(S(=O)(=O)/N=C(\NS(=O)(=O)c2ccc(N)cc2)c2ccccc2)cc1	16.2%
